Usually AC50 stands for the midpoint of the concentration-response curve, whichever way the signal moves.

Calls of active or inactive are those of the source. Rule for the calls: active = hit-call score of the fitted dose curve at least 0.9, where 1 is the maximum; inactive = score below 0.9.

Consider three molecules from PubChem BioAssay (EPA / NIEHS).

Read-out in experiment [1]: Cyclin D2 (CCND2), CCND2 (gene 894)
Kind of experiment: LTEA_HepaRG_CCND2: Life Technologies and Expression Analysis (LTEA) Assay for Cyclin D2 (CCND2) using HepaRG (AID 2283449).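 Note: CCND2 transcript measured by TaqMan qRT-PCR and normalised to three housekeeping genes.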 The settings on record: mRNA level, 48 h; actives raise or lower the signal. The procedure, abridged: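 HepaRG, 48 h dosing, 8-pt half-log curve from 100 uM, 0.5% DMSO; duplicate wells. Readout: CCND2 transcript by microfluidic qRT-PCR, housekeeping-normalised; bidirectional fit vs DMSO baseline.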

Read-out in experiment [2]: Cyclin Dependent Kinase Inhibitor 1A (CDKN1A), CDKN1A (gene 1026)
Kind of experiment: LTEA_HepaRG_CDKN1A: Life Technologies and Expression Analysis (LTEA) Assay for Cyclin Dependent Kinase Inhibitor 1A (CDKN1A) using HepaRG (AID 2283450). The settings on record: mRNA level, 48 h; actives raise or lower the signal. The procedure, abridged:
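Read-out is CDKN1A mRNA by TaqMan qRT-PCR, normalized to three housekeeping genes and fitted in both directions against the DMSO baseline. Human HepaRG cells were treated 48 h with test chemicals up to 100 uM in half-log steps, 0.5% DMSO.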

Read-out in experiment [3]: Cyclin D1 (CCND1), CCND1 (gene 595)
Kind of experiment: LTEA_HepaRG_CCND1: Life Technologies and Expression Analysis (LTEA) Assay for Cyclin D1 (CCND1) using HepaRG (AID 2283451). To be noted: mRNA level, 48 h; actives raise or lower the signal. The method in brief:
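HepaRG plated 48 h, medium switched to serum-free induction medium, chemicals added in duplicate (top 100 uM, half-log steps, 0.5% DMSO) for 48 h, cells lysed, RNA measured by TaqMan qRT-PCR.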

Read-out in experiment [4]: catalase (CAT), CAT (gene 847)
Kind of experiment: LTEA_HepaRG_CAT: Life Technologies and Expression Analysis (LTEA) Assay for catalase (CAT) using HepaRG (AID 2283452). To be noted: mRNA level, 48 h; actives raise or lower the signal. The method in brief: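 HepaRG cells in serum-free induction medium, 0.5% DMSO vehicle, exposed 48 h in duplicate over 8 half-log concentrations from 100 uM. CAT mRNA measured by qRT-PCR, normalized to ACTB, GAPDH, POLR2A; bidirectional fit versus DMSO.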

Read-out in experiment [5]: flavin-containing dimethylaniline monooxygenases 3 (FMO3), FMO3 (gene 2328)
Briefly: LTEA_HepaRG_FMO3: Life Technologies and Expression Analysis (LTEA) Assay for flavin-containing dimethylaniline monooxygenases 3 (FMO3) using HepaRG (AID 2283453). The settings on record: mRNA level, 48 h; actives raise or lower the signal. The method in brief: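 Eight-point concentration-response in serum-free HepaRG cultures (top 100 uM, 0.5% DMSO, 48 h). Read-out: FMO3 mRNA level normalized to three endogenous control genes, fitted bidirectionally versus vehicle.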

Read-out in experiment [6]: Cytochrome P450 (CYP1A1), CYP1A1 (gene 1543)
Briefly: LTEA_HepaRG_CYP1A1: Life Technologies and Expression Analysis (LTEA) Assay for Cytochrome P450 (CYP1A1) using HepaRG (AID 2283454). To be noted: mRNA level, 48 h; actives raise or lower the signal. The method in brief:
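HepaRG, 48 h post-plating switched to serum-free induction medium; 8-pt conc-response (top 100 uM, half-log, 0.5% DMSO), duplicates, 48 h. Lysis in RLT, TaqMan qRT-PCR for CYP1A1; gain or loss vs DMSO.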

Read-out in experiment [7]: CFLAR gene, CFLAR (gene 8837)
Kind of experiment: LTEA_HepaRG_CFLAR: Life Technologies and Expression Analysis (LTEA) Assay for CFLAR gene using HepaRG (AID 2283455). To be noted: mRNA level, 48 h; actives raise or lower the signal. The method in brief: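 qRT-PCR read-out (Fluidigm/TaqMan) of CFLAR mRNA, normalized to three housekeeping genes, in differentiated human HepaRG cells after 48 h chemical exposure; 8-point half-log series from 100 uM in 0.5% DMSO; bidirectional curve fitting versus DMSO.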

Read-out in experiment [8]: Forkhead box O1 (FOXO1), FOXO1 (gene 2308)
Kind of experiment: LTEA_HepaRG_FOXO1: Life Technologies and Expression Analysis (LTEA) Assay for Forkhead box O1 (FOXO1) using HepaRG (AID 2283456). The settings on record: mRNA level, 48 h; actives raise or lower the signal. The procedure, abridged: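 HepaRG, 48 h exposure, 8-pt half-log series from 100 uM in 0.5% DMSO, duplicates; Fluidigm qRT-PCR mRNA, housekeeping-normalised; bidirectional fit vs DMSO baseline.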

Read-out in experiment [9]: growth arrest and DNA damage 45 (GADD45A), GADD45A (gene 1647)
Briefly: LTEA_HepaRG_GADD45A: Life Technologies and Expression Analysis (LTEA) Assay for growth arrest and DNA damage 45 (GADD45A) using HepaRG (AID 2283458). The settings on record: mRNA level, 48 h; actives raise or lower the signal. The procedure, abridged:
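HepaRG, 48 h exposure, 8 conc. (top 100 uM, half-log steps), 0.5% DMSO vehicle, duplicates. Read-out: qRT-PCR mRNA level, housekeeping-normalized (ACTB/GAPDH/POLR2A). Curves fit bidirectionally vs DMSO baseline.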

Read-out in experiment [10]: Forkhead box O3 (FOXO3), FOXO3 (gene 2309)
Kind of experiment: LTEA_HepaRG_FOXO3: Life Technologies and Expression Analysis (LTEA) Assay for Forkhead box O3 (FOXO3) using HepaRG (AID 2283459). The settings on record: mRNA level, 48 h; actives raise or lower the signal. The procedure, abridged:
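qRT-PCR readout of FOXO3 transcript, normalized to three housekeeping genes (ACTB, GAPDH, POLR2A); gain or loss fitted against 0.5% DMSO vehicle. HepaRG cells, 48 h chemical exposure, 8-point half-log series, top 100 uM.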

Read-out in experiment [11]: ABC Transporter (ABCB1), ABCB1 (gene 5243)
Kind of experiment: LTEA_HepaRG_ABCB1: Life Technologies and Expression Analysis (LTEA) Assay for ABC Transporter (ABCB1) using HepaRG (AID 2283460). To be noted: mRNA level, 48 h; actives raise or lower the signal. The procedure, abridged: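 HepaRG, 48 h exposure, 8-pt half-log series from 100 uM, 0.5% DMSO vehicle, duplicates. Readout: ABCB1 transcript by Fluidigm TaqMan qRT-PCR, housekeeping-normalized; bidirectional curve fit vs DMSO baseline.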

Read-out in experiment [12]: growth arrest and DNA damage 45 (GADD45B), GADD45B (gene 4616)
Kind of experiment: LTEA_HepaRG_GADD45B: Life Technologies and Expression Analysis (LTEA) Assay for growth arrest and DNA damage 45 (GADD45B) using HepaRG (AID 2283461). To be noted: mRNA level, 48 h; actives raise or lower the signal. The procedure, abridged: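 HepaRG, ~100,000 cells/well, 48 h plating; serum-free induction medium; cpd 100 uM top, half-log x8, 0.5% DMSO, duplicate, 48 h; lysis in RLT, RNA isolation, qRT-PCR; norm ACTB/GAPDH/POLR2A; bidirectional fit vs DMSO.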

Read-out in experiment [13]: ABC Transporter (ABCC3), ABCC3 (gene 8714)
Kind of experiment: LTEA_HepaRG_ABCC3: Life Technologies and Expression Analysis (LTEA) Assay for ABC Transporter (ABCC3) using HepaRG (AID 2283462). The settings on record: mRNA level, 48 h; actives raise or lower the signal. The method in brief: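 Human HepaRG, 48 h dosing, 8-pt half-log series from 100 uM, 0.5% DMSO vehicle, duplicates. ABCC3 mRNA by TaqMan qRT-PCR, housekeeping-normalized; bidirectional curve fit vs DMSO.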

Read-out in experiment [14]: ABC Transporter (ABCB11), ABCB11 (gene 8647)
Kind of experiment: LTEA_HepaRG_ABCB11: Life Technologies and Expression Analysis (LTEA) Assay for ABC Transporter (ABCB11) using HepaRG (AID 2283463). To be noted: mRNA level, 48 h; actives raise or lower the signal. The method in brief:
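HepaRG, 48 h exposure, 8-pt half-log CRC top 100 uM, 0.5% DMSO vehicle, duplicates. Readout: TaqMan qRT-PCR of ABCB11 mRNA, housekeeping-normalized (ACTB/GAPDH/POLR2A). Bidirectional fit vs DMSO baseline.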

Read-out in experiment [15]: ABC Transporter (ABCC2), ABCC2 (gene 1244)
Briefly: LTEA_HepaRG_ABCC2: Life Technologies and Expression Analysis (LTEA) Assay for ABC Transporter (ABCC2) using HepaRG (AID 2283464). To be noted: mRNA level, 48 h; actives raise or lower the signal. The method in brief:
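HepaRG, 48 h post-plating; serum-free induction medium; cpd 8-pt, 100 uM top, half-log, 0.5% DMSO, duplicate, 48 h. Readout: ABCC2 mRNA by qRT-PCR, norm. ACTB/GAPDH/POLR2A. Bidirectional fit vs DMSO baseline.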

Read-out in experiment [16]: Broad substrate specificity ATP-binding cassette transporter ABCG2 (Homo sapiens) (UniProt Q9UNQ0)
Briefly: LTEA_HepaRG_ABCG2: Life Technologies and Expression Analysis (LTEA) Assay for ABC Transporter (ABCG2) using HepaRG (AID 2283465). The settings on record: mRNA level, 48 h; actives raise or lower the signal. The procedure, abridged:
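HepaRG, 48 h exposure, 8-pt half-log series from 100 uM, 0.5% DMSO vehicle, duplicates. Readout: ABCG2 transcript by qRT-PCR (Fluidigm array), housekeeping-normalized; bidirectional curve fit relative to DMSO baseline.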

Read-out in experiment [17]: ATP-citrate lyase (ACLY), ACLY (gene 47)
Kind of experiment: LTEA_HepaRG_ACLY: Life Technologies and Expression Analysis (LTEA) Assay for ATP-citrate lyase (ACLY) using HepaRG (AID 2283466). To be noted: mRNA level, 48 h; actives raise or lower the signal. The procedure, abridged:
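qRT-PCR readout of ACLY transcript after 48 h chemical treatment of HepaRG cells; expression normalized to three housekeeping genes. Eight-point half-log series, highest 100 uM, 0.5% DMSO vehicle. Gain or loss fitted against DMSO baseline.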

Read-out in experiment [18]: Peroxisomal acyl-coenzyme A oxidase 1 (ACOX1) gene, ACOX1 (gene 51)
Kind of experiment: LTEA_HepaRG_ACOX1: Life Technologies and Expression Analysis (LTEA) Assay for Peroxisomal acyl-coenzyme A oxidase 1 (ACOX1) gene using HepaRG (AID 2283467). To be noted: mRNA level, 48 h; actives raise or lower the signal. The procedure, abridged: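 HepaRG, 48 h chemical exposure, 8-pt half-log series from 100 uM top, 0.5% DMSO vehicle, duplicates. Readout: ACOX1 mRNA by Fluidigm qRT-PCR, housekeeping-normalized; bidirectional fit vs DMSO baseline.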

Read-out in experiment [19]: Alkaline Phosphatase, Placental (ALPP) gene, ALPP (gene 250)
Kind of experiment: LTEA_HepaRG_ALPP: Life Technologies and Expression Analysis (LTEA) Assay for Alkaline Phosphatase, Placental (ALPP) gene using HepaRG (AID 2283468). The settings on record: mRNA level, 48 h; actives raise or lower the signal. The method in brief: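 HepaRG, 48 h plating then 48 h dosing, serum-free induction medium, 0.5% DMSO. 8 conc, half-log, max 100 uM, duplicates. Endpoint: ALPP transcript by qRT-PCR, housekeeping-normalized; gain or loss fitted vs DMSO.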

Experiment [20] is described as follows: CEETOX_H295R_TESTO: CeeTox H295R High-throughput Steroidogenesis Assay for Testosterone (TESTO) (AID 2283457). The settings on record: actives raise or lower the signal. The procedure, abridged: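 H295R, passage ≤10, 48 h dosing; media extracted with MTBE → HPLC-MS/MS for testosterone; 7-pt standard curve sets LLOQ/ULOQ; bidirectional fit vs DMSO; MTT viability same wells.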

Chain of Broad substrate specificity ATP-binding cassette transporter ABCG2 (Homo sapiens) (Q9UNQ0 whole entry, looked up): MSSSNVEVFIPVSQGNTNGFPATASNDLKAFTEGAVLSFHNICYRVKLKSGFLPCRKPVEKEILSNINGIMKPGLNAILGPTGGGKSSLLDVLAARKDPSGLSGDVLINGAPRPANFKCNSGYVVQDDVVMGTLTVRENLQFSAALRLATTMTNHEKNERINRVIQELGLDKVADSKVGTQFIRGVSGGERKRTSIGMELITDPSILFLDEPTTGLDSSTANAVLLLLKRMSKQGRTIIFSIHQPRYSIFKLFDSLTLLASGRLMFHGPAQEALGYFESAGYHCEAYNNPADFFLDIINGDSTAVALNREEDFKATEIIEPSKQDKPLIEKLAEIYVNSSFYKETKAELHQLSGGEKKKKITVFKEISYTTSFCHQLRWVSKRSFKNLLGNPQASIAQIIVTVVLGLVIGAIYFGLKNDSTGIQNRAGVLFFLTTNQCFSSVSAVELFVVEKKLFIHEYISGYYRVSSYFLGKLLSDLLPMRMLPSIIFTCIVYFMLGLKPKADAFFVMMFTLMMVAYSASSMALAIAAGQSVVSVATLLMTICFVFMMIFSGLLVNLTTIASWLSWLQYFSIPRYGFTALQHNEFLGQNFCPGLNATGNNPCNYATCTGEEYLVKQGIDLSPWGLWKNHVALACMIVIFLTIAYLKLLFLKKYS

`CCCOC(=O)NCCCN(C)C`: the molecule was called inactive in experiment [1], in experiment [2], in experiment [3], in experiment [4], in experiment [5] and in [6]. In addition, the outcome in experiment [7], in experiment [8], in experiment [9], in experiment [10], in experiment [11] and in experiment [12] was inactive. Further, the molecule was called inactive in experiment [13], in [14], in [15], in experiment [16], in [17] and in experiment [18]. In addition, the call in experiment [19] was inactive.
In the case of `CCNc1nc(N)nc(Cl)n1`, the result in experiment [1], in experiment [2], in [3], in experiment [4], in experiment [5] and in experiment [6] was inactive. In addition, the molecule was classed as inactive in experiment [7], in experiment [8], in experiment [9], in experiment [10], in experiment [11] and in experiment [12]. Moreover, the molecule was called inactive in [13], in experiment [14], in experiment [15], in [16], in [17] and in [18]. Also, the result in experiment [19] was inactive.
As to `CCCCOCCOCCOCc1cc2c(cc1CCC)OCO2`, the call in [1], in experiment [2], in [3], in experiment [4], in experiment [5] and in experiment [7] was inactive. For the same molecule, the call in experiment [8], in [20], in experiment [9], in [10], in experiment [12] and in experiment [13] was inactive. The call in experiment [14], in [17] and in experiment [19] was inactive. Moreover, the AC50 is 12.9 µM (active) in experiment [6], 4.01 µM (active) in experiment [11], 7.48 µM (active) in experiment [15] and 8.84 µM (active) in [16].
